From PubChem BioAssay
For some assays here: Entries with a potency or affinity are not part of this list. Calls of active or inactive are those of the source. Unless noted, no rule for the calls is given here.

Columns and labels:
[1] = target: Calcium-dependent protein kinase 1 (Plasmodium falciparum (isolate 3D7)) (UniProt P62344); experiment: PfCDPK1 kinase inhibitors, biochemical, TCAMS library (AID 1159585; cut-off not given, nearly all actives have IC50 up to about 0.98 µM;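 also: inhibitors leave more ATP so luminescence rises with inhibition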); details: recombinant PfCDPK1, Kinase-Glo ATP depletion luminescence
Sequence of Calcium-dependent protein kinase 1 (Plasmodium falciparum (isolate 3D7)) (P62344 whole entry, looked up): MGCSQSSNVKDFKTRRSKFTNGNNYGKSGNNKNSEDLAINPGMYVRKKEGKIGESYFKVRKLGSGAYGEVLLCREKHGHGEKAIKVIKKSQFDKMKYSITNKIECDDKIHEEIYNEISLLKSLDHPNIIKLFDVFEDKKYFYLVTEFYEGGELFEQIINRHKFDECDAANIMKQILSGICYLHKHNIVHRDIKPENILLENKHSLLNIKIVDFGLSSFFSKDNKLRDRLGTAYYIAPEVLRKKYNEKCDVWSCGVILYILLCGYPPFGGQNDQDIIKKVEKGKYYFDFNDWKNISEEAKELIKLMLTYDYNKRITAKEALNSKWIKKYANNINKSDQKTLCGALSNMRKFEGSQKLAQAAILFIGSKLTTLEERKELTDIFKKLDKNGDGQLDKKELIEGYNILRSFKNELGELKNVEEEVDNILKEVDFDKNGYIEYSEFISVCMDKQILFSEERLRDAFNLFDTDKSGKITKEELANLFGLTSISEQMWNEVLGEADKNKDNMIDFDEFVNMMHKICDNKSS

[2] = target: Plasmodium falciparum protein kinase 6 (PK6, PF3D7_1337100) (UniProt Q8IDW1); experiment: PfPK6 kinase inhibitors, biochemical, TCAMS library (AID 1159586); details: recombinant PfPK6, Kinase-Glo ATP depletion luminescence
Sequence of Plasmodium falciparum protein kinase 6 (PK6, PF3D7_1337100) (Q8IDW1 1-305): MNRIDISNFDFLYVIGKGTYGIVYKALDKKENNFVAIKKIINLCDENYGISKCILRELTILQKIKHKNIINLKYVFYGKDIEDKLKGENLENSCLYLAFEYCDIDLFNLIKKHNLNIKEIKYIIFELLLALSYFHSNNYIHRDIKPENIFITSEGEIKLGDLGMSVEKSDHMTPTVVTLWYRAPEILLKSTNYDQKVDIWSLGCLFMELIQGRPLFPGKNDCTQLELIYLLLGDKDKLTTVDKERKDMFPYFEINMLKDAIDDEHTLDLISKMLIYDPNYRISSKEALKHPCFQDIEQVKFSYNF

[3] = target: Protein kinase 7 (PK7), Plasmodium falciparum 3D7 (PF3D7_0213400) (UniProt Q7YTF7); experiment: inhibition of Plasmodium PK7 catalytic activity – biochemical, TCAMS antimalarial set, Kinase-Glo luminescence (AID 1159587); details: recombinant PfPK7, Kinase-Glo ATP depletion luminescence
Sequence of Protein kinase 7 (PK7), Plasmodium falciparum 3D7 (PF3D7_0213400) (Q7YTF7 1-343): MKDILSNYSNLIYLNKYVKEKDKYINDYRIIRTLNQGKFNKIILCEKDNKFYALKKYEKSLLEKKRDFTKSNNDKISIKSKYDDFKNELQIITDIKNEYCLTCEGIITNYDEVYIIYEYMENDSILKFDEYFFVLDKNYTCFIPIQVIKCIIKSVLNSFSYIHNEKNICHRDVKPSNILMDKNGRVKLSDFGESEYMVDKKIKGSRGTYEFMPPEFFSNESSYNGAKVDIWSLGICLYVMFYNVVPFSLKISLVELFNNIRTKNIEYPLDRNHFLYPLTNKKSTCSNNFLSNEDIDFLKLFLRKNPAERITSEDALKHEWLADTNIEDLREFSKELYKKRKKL

[4] = target: Calcium-dependent protein kinase 4 (Plasmodium falciparum (isolate 3D7)) (UniProt Q8IBS5); experiment: PfCDPK4 kinase inhibitors, biochemical, TCAMS library (AID 1159588; cut-off not given, nearly all actives have IC50 up to about 0.91 µM); details: recombinant PfCDPK4, Kinase-Glo ATP depletion luminescence
Sequence of Calcium-dependent protein kinase 4 (Plasmodium falciparum (isolate 3D7)) (Q8IBS5 whole entry, looked up): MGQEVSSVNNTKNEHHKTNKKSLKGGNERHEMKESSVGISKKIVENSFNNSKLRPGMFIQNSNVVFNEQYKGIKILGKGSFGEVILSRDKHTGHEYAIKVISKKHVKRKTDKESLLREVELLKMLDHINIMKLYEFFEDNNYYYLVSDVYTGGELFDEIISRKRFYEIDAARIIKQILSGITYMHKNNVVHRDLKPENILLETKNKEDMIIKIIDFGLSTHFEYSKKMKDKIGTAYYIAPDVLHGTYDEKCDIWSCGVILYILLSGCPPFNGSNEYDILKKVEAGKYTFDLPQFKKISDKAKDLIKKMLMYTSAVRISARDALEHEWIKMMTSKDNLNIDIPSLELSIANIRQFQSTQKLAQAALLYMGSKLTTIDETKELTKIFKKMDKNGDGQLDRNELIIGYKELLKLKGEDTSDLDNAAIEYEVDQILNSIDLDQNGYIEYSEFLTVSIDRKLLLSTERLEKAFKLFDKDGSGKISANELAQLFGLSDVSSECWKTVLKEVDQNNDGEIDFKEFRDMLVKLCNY

[5] = antimalarial activity against Dd2 strain (AID 2302;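 active = growth inhibition above 50% at the single 2 µM test dose, taken to imply half-maximal potency below 2 µM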;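 also: 0% = DMSO untreated growth and 100% = chloroquine plus artemisinin killed control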); details: P. falciparum Dd2 in RBCs, LDH growth readout, 72 h; at 2 µM; active compounds read high
[6] = human hepatoma cell viability loss – ATP luminescence, cytotoxicity control for P. falciparum antimalarial project, primary screen (AID 2303;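 active = inhibition above 50%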;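 also: 0% = DMSO wells and 100% = digitonin-killed cells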); details: HepG2 viability, 24-48 h, at 10 µM, active compounds read high
[7] = target: L-lactate dehydrogenase (Plasmodium falciparum (isolate CDC / Honduras)) (UniProt Q27743); experiment: PfLDH activity inhibition – cell lysate, 3D7 strain, counter-screen for P. falciparum growth inhibition project (AID 2304);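 also: 0% = vehicle and 100% = reference inhibitor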; details: P. falciparum 3D7 crude extract, LDH APAD/NBT absorbance; at 2 µM; active compounds read high
Sequence of L-lactate dehydrogenase (Plasmodium falciparum (isolate CDC / Honduras)) (Q27743 whole entry, looked up): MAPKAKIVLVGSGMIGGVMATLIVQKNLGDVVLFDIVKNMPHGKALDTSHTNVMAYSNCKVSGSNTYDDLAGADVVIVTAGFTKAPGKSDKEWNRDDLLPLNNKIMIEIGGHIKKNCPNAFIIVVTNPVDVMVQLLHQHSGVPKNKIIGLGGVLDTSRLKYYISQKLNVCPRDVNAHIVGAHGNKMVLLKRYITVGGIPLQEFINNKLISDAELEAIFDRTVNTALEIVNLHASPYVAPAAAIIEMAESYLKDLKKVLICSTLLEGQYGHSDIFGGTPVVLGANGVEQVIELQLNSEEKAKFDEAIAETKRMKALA

[8] = inhibition of 3D7 malaria parasite growth – strain 3D7 (AID 2306);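 also: 0% = DMSO wells and 100% = chloroquine plus artemisinin control wells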; details: P. falciparum 3D7 erythrocytic growth, LDH absorbance, 72 h; at 2 µM; active compounds read high
[9] = test system: F380Y; experiment: BK channel mutant inhibitors and activators – cell-based, U2OS BacMam, thallium flux, beta subunits, selectivity assay, profiling panel (AID 1259406;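 active = thallium flux through the channel raised or lowered by more than 3 SD from vehicle-only wells, actives on both sides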;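 also: initial slope of Thallos dye fluorescence rise after thallium is added; log ratio against the mean of 0.3% DMSO vehicle wells on the same plate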); details: U2OS BacMam BK variants, at 30 µM
[10] = test system: F380Y/beta1; experiment: as above; details: U2OS BacMam BK variants, at 30 µM
[11] = test system: F380Y/beta2Delta; experiment: as above; details: U2OS BacMam BK variants, at 30 µM
[12] = test system: F380Y/beta4; experiment: as above; details: U2OS BacMam BK variants, at 30 µM
[13] = target: Calcium-activated potassium channel subunit alpha-1 (Homo sapiens) + Leucine-rich repeat-containing protein 26 (Homo sapiens) (UniProt Q12791+Q2I0M4); experiment: as above; details: U2OS BacMam BK variants, F380Y/Slo1WT/gamma1, at 30 µM
Sequence of Calcium-activated potassium channel subunit alpha-1 (Homo sapiens) + Leucine-rich repeat-containing protein 26 (Homo sapiens) (Q2I0M4 whole entry, looked up, one chain of several): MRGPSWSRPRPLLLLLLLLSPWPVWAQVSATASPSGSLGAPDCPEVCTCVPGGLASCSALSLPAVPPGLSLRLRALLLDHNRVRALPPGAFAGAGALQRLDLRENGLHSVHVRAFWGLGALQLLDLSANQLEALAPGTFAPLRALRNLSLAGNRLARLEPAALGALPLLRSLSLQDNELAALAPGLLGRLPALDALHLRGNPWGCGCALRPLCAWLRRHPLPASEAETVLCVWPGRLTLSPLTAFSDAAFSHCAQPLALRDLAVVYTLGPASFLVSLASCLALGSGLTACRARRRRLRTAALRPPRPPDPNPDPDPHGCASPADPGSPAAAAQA

[14] = test system: R275C; experiment: as above; details: U2OS BacMam BK variants, at 30 µM
[15] = test system: R275C/beta1; experiment: as above; details: U2OS BacMam BK variants, at 30 µM
[16] = test system: R275C/beta2Delta; experiment: as above; details: U2OS BacMam BK variants, at 30 µM
[17] = test system: R275C/beta4; experiment: as above; details: U2OS BacMam BK variants, at 30 µM
[18] = test system: R275C/Slo1WT/beta2; experiment: as above; details: U2OS BacMam BK variants, at 30 µM

SMILES: Cc1cccc2[nH]c(-c3cccc(-c4cccc(NC(=O)Cc5ccc[n+]([O-])c5)c4)c3)nc12
- outcome [1]: inactive
- outcome [2]: inactive
- outcome [3]: inactive
- outcome [4]: inactive

SMILES: O=[N+]([O-])c1ccc(-c2nc3ccc(C4=N[C@@H]5CCCC[C@@H]5N4)cc3[nH]2)cc1
- outcome [1]: inactive
- outcome [2]: inactive
- outcome [3]: inactive
- outcome [4]: inactive

SMILES: CCCO[C@H](C(=O)OC)[C@H](CC1Cc2ccccc2C1)C(=O)NCCC1=CCCCC1
- outcome [1]: inactive
- outcome [2]: inactive
- outcome [3]: inactive
- outcome [4]: inactive

SMILES: O=C(N/C=N/c1cc([N+](=O)[O-])c(-c2cccnc2)n1-c1ccc(O)cc1)c1ccccc1
- outcome [1]: inactive
- outcome [2]: inactive
- outcome [3]: inactive
- outcome [4]: inactive

SMILES: CCCC[C@H](C(=O)NCc1ccccc1C(F)(F)F)N1C(=O)CCC1C(=O)Nc1ccc([N+](=O)[O-])cc1 (some centres undefined)
- outcome [1]: inactive
- outcome [2]: inactive
- outcome [3]: inactive
- outcome [4]: inactive

SMILES: O/N=C1\CCc2cc(-c3nc(-c4cccc(OCCNCc5ccc(F)cc5)c4)[nH]c3-c3ccncc3)ccc21
- outcome [1]: inactive
- outcome [2]: inactive
- outcome [3]: inactive
- outcome [4]: inactive

SMILES: O=C(N/N=C/c1nc2ccccc2[nH]1)c1cccc([N+](=O)[O-])c1
- outcome [1]: inactive
- outcome [2]: inactive
- outcome [3]: inactive
- outcome [4]: inactive

SMILES: COc1ccc(Nc2nc(N/N=C/c3ccc(O)cc3)nc(Nc3ccc([N+](=O)[O-])cc3)n2)cc1
- outcome [1]: inactive
- outcome [2]: inactive
- outcome [3]: inactive
- outcome [4]: inactive

SMILES: CCn1c(/C=C/c2cc(Br)ccc2O)nc2ccccc2c1=O
- outcome [1]: inactive
- outcome [2]: inactive
- outcome [3]: inactive
- outcome [4]: inactive

SMILES: C/C(=N\NC(N)=O)C1=C(O)C(c2ccccc2)N(C2CCCCC2)C1=O (centres undefined)
- outcome [1]: inactive
- outcome [2]: inactive
- outcome [3]: inactive
- outcome [4]: inactive

SMILES: CN(C)CCCOc1ccc(-c2nc(-c3ccc4c(c3)CC/C4=N\O)c(-c3ccncc3)[nH]2)cc1
- outcome [1]: inactive
- outcome [2]: inactive
- outcome [3]: inactive
- outcome [4]: inactive

SMILES: CCC[C@H](C(=O)NCCc1cccc(OC)c1)N1C(=O)c2c(ccc(OC)c2OC)C1C(=O)Nc1c(C)cccc1C (some centres undefined)
- outcome [1]: inactive
- outcome [2]: inactive
- outcome [3]: inactive
- outcome [4]: inactive

SMILES: O=C1C=CC(=C2NC(c3ccccc3)=C(c3ccc4oc5ccc(C6=C(c7ccccc7)NC(=C7C=CC(=O)C=C7)N6)cc5c4c3)N2)C=C1
- outcome [1]: inactive
- outcome [2]: inactive
- outcome [3]: inactive
- outcome [4]: inactive

SMILES: Oc1cccc(-c2nc(-c3ccc4oc5ccc(-c6nc(-c7cccc(O)c7)[nH]c6-c6ccccc6)cc5c4c3)c(-c3ccccc3)[nH]2)c1
- outcome [1]: inactive
- outcome [2]: inactive
- outcome [3]: inactive
- outcome [4]: inactive

SMILES: C/C(=N\O)C1=C(O)C(c2ccccc2)N(c2ccccc2)C1=O (centres undefined)
- outcome [1]: inactive
- outcome [2]: inactive
- outcome [3]: inactive
- outcome [4]: inactive

SMILES: Nc1cc(/C=C/c2ccc(O)cc2)nc2ccccc12
- outcome [1]: inactive
- outcome [2]: inactive
- outcome [3]: inactive
- outcome [4]: inactive

SMILES: Oc1c(/C=N/n2cnnc2)sc2ccccc12
- outcome [1]: inactive
- outcome [2]: inactive
- outcome [3]: inactive
- outcome [4]: inactive

SMILES: O=[N+]([O-])c1cccc(-c2nc3ccc(C4=N[C@@H]5CCCC[C@@H]5N4)cc3[nH]2)c1
- outcome [1]: inactive
- outcome [2]: inactive
- outcome [3]: inactive
- outcome [4]: inactive

SMILES: O=C(Nc1ccc(Oc2ccc(OC(F)(F)F)cc2)cc1)c1ccco1
- growth inhibition [5]: 71% (active)
- inhibition [6]: 5% (inactive)
- inhibition [7]: -1% (inactive)
- growth inhibition [8]: 90% (active)
- outcome [1]: inactive
- outcome [2]: inactive
- outcome [3]: inactive
- outcome [4]: inactive
- log fold change Tl+ flux [9]: -0.43 (active)
- log fold change Tl+ flux [10]: -0.196 (active)
- log fold change Tl+ flux [11]: -0.597 (active)
- log fold change Tl+ flux [12]: -0.36 (active)
- log fold change Tl+ flux [13]: -0.305 (active)
- log fold change Tl+ flux [14]: -0.00331 (inactive)
- log fold change Tl+ flux [15]: -0.0279 (inactive)
- log fold change Tl+ flux [16]: 0.0205 (inactive)
- log fold change Tl+ flux [17]: -0.00484 (inactive)
- log fold change Tl+ flux [18]: 0.0301 (inactive)

SMILES: COc1cc(/C=N/Nc2ccnc3cc(Cl)ccc23)ccc1O
- outcome [1]: inactive
- outcome [2]: inactive
- outcome [3]: inactive
- outcome [4]: inactive

SMILES: O=C(N/C=N/c1cc([N+](=O)[O-])c(-c2ccncc2)n1-c1ccccc1)c1cccc(O)c1
- outcome [1]: inactive
- outcome [2]: inactive
- outcome [3]: inactive
- outcome [4]: inactive

SMILES: CC(C)C[C@H](C(=O)N[C@H](C(=O)Nc1nccs1)C(C)(C)C)[C@H](CCC(F)(F)F)N(O)C=O
- outcome [1]: inactive
- outcome [2]: inactive
- outcome [3]: inactive
- outcome [4]: inactive

SMILES: Cc1cc(-c2cc(-c3ccc(OCCN(C)C)cc3)[nH]c2-c2ccc3c(c2)CC/C3=N\O)ccn1
- outcome [1]: inactive
- outcome [2]: inactive
- outcome [3]: inactive
- outcome [4]: inactive

SMILES: COc1ccc(Nc2nc(N/N=C/c3cc(Br)ccc3O)nc(Nc3ccc([N+](=O)[O-])cc3)n2)cc1
- outcome [1]: inactive
- outcome [2]: inactive
- outcome [3]: inactive
- outcome [4]: inactive

SMILES: Oc1ccc(/C=N/NC(=S)Nc2cccc3ccccc23)c(O)c1
- outcome [1]: inactive
- outcome [2]: inactive
- outcome [3]: inactive
- outcome [4]: inactive

SMILES: CCCCCC(C)C(C)c1cc(O)c2c(c1)OC(C)(C)CC2c1cc[n+]([O-])cc1 (centres undefined)
- outcome [1]: inactive
- outcome [2]: inactive
- outcome [3]: inactive
- outcome [4]: inactive

SMILES: CCCCCC(C)C(C)c1cc(O)c2c(c1)OC(C)(C)C=C2c1cc[n+]([O-])cc1 (centres undefined)
- outcome [1]: inactive
- outcome [2]: inactive
- outcome [3]: inactive
- outcome [4]: inactive

SMILES: Oc1cccc(-c2nc(-c3cccc(I)c3)c(-c3ccc(-c4[nH]c(-c5cccc(O)c5)nc4-c4cccc(I)c4)cc3)[nH]2)c1
- outcome [1]: inactive
- outcome [2]: inactive
- outcome [3]: inactive
- outcome [4]: inactive

SMILES: O=[N+]([O-])c1ccc(Nc2nc(N/N=C/c3cc(Cl)cc(Cl)c3O)nc(Nc3ccccc3)n2)cc1
- outcome [1]: inactive
- outcome [2]: inactive
- outcome [3]: inactive
- outcome [4]: inactive

SMILES: Cc1[nH]c2ccccc2c1/C=N/Nc1nc(Nc2ccccc2)nc(Nc2ccccc2)n1
- outcome [1]: inactive
- outcome [2]: inactive
- outcome [3]: inactive
- outcome [4]: inactive
